Test results from PubChem BioAssay (NCATS).
Inconclusive results are not listed. A call without a number means that no potency is given here. Values without a mark were called inactive. The source made the active and inactive calls. Calls come from the whole dose curve; as a rule, active = well fitted inhibition curve with a large enough effect; inconclusive = small, poorly fitted or top-dose-only effect; inactive = flat fitted curve, though single readings scatter.

Columns and labels:
[1] = qHTS profiling for inhibitors of Plasmodium falciparum proliferation (AID 504749); note: nearly all actives have a fitted effect of over 60% in size; conditions: P. falciparum in erythrocytes, SYBR Green DNA, 72 h
In short: (§1)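 Fluorescence of SYBR Green-bound parasite DNA, read at 485/535 nm, served as the growth measure. Infected erythrocytes were cultured with compound 72 h; artemisinin (0.29 uM) and DMSO wells defined the normalization range.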

3D7 = test: as above; conditions: P. falciparum in erythrocytes, SYBR Green DNA, 72 h; series mostly up to 28.7 µM
In short: as §1

7G8 = test: as above; conditions: P. falciparum in erythrocytes, SYBR Green DNA, 72 h; series mostly up to 28.7 µM
In short: as §1

AA1029 = test: as above; conditions: P. falciparum in erythrocytes, SYBR Green DNA, 72 h; series mostly up to 28.7 µM
In short: as §1

AS120 = test: as above; conditions: P. falciparum in erythrocytes, SYBR Green DNA, 72 h; series mostly up to 28.7 µM
In short: as §1

ATS189 = test: as above; conditions: P. falciparum in erythrocytes, SYBR Green DNA, 72 h; series mostly up to 28.7 µM
In short: as §1

ATS95 = test: as above; conditions: P. falciparum in erythrocytes, SYBR Green DNA, 72 h; series mostly up to 28.7 µM
In short: as §1

C2A = test: as above; conditions: P. falciparum in erythrocytes, SYBR Green DNA, 72 h; series mostly up to 28.7 µM
In short: as §1

CP185 = test: as above; conditions: P. falciparum in erythrocytes, SYBR Green DNA, 72 h; series mostly up to 28.7 µM
In short: as §1

CP191 = test: as above; conditions: P. falciparum in erythrocytes, SYBR Green DNA, 72 h; series mostly up to 28.7 µM
In short: as §1

CP192 = test: as above; conditions: P. falciparum in erythrocytes, SYBR Green DNA, 72 h; series mostly up to 28.7 µM
In short: as §1

CP194 = test: as above; conditions: P. falciparum in erythrocytes, SYBR Green DNA, 72 h; series mostly up to 28.7 µM
In short: as §1

CP201 = test: as above; conditions: P. falciparum in erythrocytes, SYBR Green DNA, 72 h; series mostly up to 28.7 µM
In short: as §1

CP203 = test: as above; conditions: P. falciparum in erythrocytes, SYBR Green DNA, 72 h; series mostly up to 28.7 µM
In short: as §1

CP211 = test: as above; conditions: P. falciparum in erythrocytes, SYBR Green DNA, 72 h; series mostly up to 28.7 µM
In short: as §1

CP215 = test: as above; conditions: P. falciparum in erythrocytes, SYBR Green DNA, 72 h; series mostly up to 28.7 µM
In short: as §1

CP217 = test: as above; conditions: P. falciparum in erythrocytes, SYBR Green DNA, 72 h; series mostly up to 28.7 µM
In short: as §1

[2] = at 28.7 µM (top of the series), parasite line A
[3] = at 28.7 µM (top of the series), parasite line B
Potency is the fitted concentration of half-maximal effect.

## Cc1ccccc1OCC(O)CNCCOc1ccc(C(N)=O)cc1 (stereo not given)
[1]; [2]
  activity, negative = inhibition: 11.2%
[1]; [3]
  activity, negative = inhibition: 8.46%
3D7
  Potency: inactive
7G8
  Potency: inactive
AA1029
  Potency: inactive
AS120
  Potency: inactive
ATS189
  Potency: inactive
ATS95
  Potency: inactive
C2A
  Potency: inactive
CP185
  Potency: inactive
CP191
  Potency: inactive
CP192
  Potency: inactive
CP194
  Potency: inactive
CP201
  Potency: inactive
CP203
  Potency: inactive
CP211
  Potency: inactive
CP215
  Potency: inactive
CP217
  Potency: inactive

## C[C@@H]1CCC2[C@@H](C)[C@@H](O)O[C@@H]3O[C@@]4(C)CC[C@@H]1[C@@]23OO4 (stereo not given in full)
[1]; parasite line A
  Potency: 1.4 nM (active)
[1]; parasite line B
  Potency: 1.8 nM (active)
3D7
  Potency: 3.5 nM (active)
7G8
  Potency: 0.8 nM (active)
AA1029
  Potency: 2.2 nM (active)
AS120
  Potency: 1.6 nM (active)
ATS189
  Potency: 2.2 nM (active)
ATS95
  Potency: 2.2 nM (active)
C2A
  Potency: 2.2 nM (active)
CP185
  Potency: 2.5 nM (active)
CP191
  Potency: 3.2 nM (active)
CP192
  Potency: 4.3 nM (active)
CP194
  Potency: 6 nM (active)
CP201
  Potency: 10.7 nM (active)
CP203
  Potency: 3.4 nM (active)
CP211
  Potency: 5.4 nM (active)
CP215
  Potency: 4.8 nM (active)
CP217
  Potency: 2.8 nM (active)

## CC(O)CO (stereo not given)
[1]; [2]
  activity, negative = inhibition: 8.15%
[1]; [3]
  activity, negative = inhibition: 7.84%
3D7
  Potency: inactive
7G8
  Potency: inactive
AA1029
  Potency: inactive
AS120
  Potency: inactive
ATS189
  Potency: inactive
ATS95
  Potency: inactive
C2A
  Potency: inactive
CP185
  Potency: inactive
CP191
  Potency: inactive
CP192
  Potency: inactive
CP194
  Potency: inactive
CP201
  Potency: inactive
CP203
  Potency: inactive
CP211
  Potency: inactive
CP215
  Potency: inactive
CP217
  Potency: inactive

## CCCCC/C=C\C/C=C\CCCCCCCC(=O)O
[1]; [2]
  activity, negative = inhibition: 6.83%
[1]; [3]
  activity, negative = inhibition: 5.9%
3D7
  Potency: inactive
7G8
  Potency: inactive
AA1029
  Potency: inactive
AS120
  Potency: inactive
ATS189
  Potency: inactive
ATS95
  Potency: inactive
C2A
  Potency: inactive
CP185
  Potency: inactive
CP191
  Potency: inactive
CP192
  Potency: inactive
CP194
  Potency: inactive
CP201
  Potency: inactive
CP203
  Potency: inactive
CP211
  Potency: inactive
CP215
  Potency: inactive
CP217
  Potency: inactive

## IC(I)I
[1]; [2]
  activity, negative = inhibition: 0.888%
[1]; [3]
  activity, negative = inhibition: 2.57%
3D7
  Potency: inactive
7G8
  Potency: inactive
AA1029
  Potency: inactive
AS120
  Potency: inactive
ATS189
  Potency: inactive
ATS95
  Potency: inactive
C2A
  Potency: inactive
CP185
  Potency: inactive
CP191
  Potency: inactive
CP194
  Potency: inactive
CP201
  Potency: inactive
CP203
  Potency: inactive
CP211
  Potency: inactive
CP217
  Potency: inactive

## CC1(C)S[C@@H]2[C@H](NC(=O)[C@@H](NC(=O)N3CCNC3=O)c3ccccc3)C(=O)N2[C@H]1C(=O)O
[1]; at 12.8 µM (top of the series), parasite line A
  activity, negative = inhibition: 9.18%
[1]; at 12.8 µM (top of the series), parasite line B
  activity, negative = inhibition: -0.988%
3D7
  Potency: inactive
7G8
  Potency: inactive
AA1029
  Potency: inactive
AS120
  Potency: inactive
ATS189
  Potency: inactive
ATS95
  Potency: inactive
C2A
  Potency: inactive
CP185
  Potency: inactive
CP191
  Potency: inactive
CP192
  Potency: inactive
CP194
  Potency: inactive
CP201
  Potency: inactive
CP203
  Potency: inactive
CP211
  Potency: inactive
CP215
  Potency: inactive
CP217
  Potency: inactive

## Cc1cn([C@H]2C[C@H](O)[C@@H](CO)O2)c(=O)[nH]c1=O
[1]; [2]
  activity, negative = inhibition: 4.1%
[1]; [3]
  activity, negative = inhibition: -3.41%
3D7
  Potency: inactive
7G8
  Potency: inactive
AA1029
  Potency: inactive
AS120
  Potency: inactive
ATS189
  Potency: inactive
ATS95
  Potency: inactive
C2A
  Potency: inactive
CP185
  Potency: inactive
CP191
  Potency: inactive
CP192
  Potency: inactive
CP194
  Potency: inactive
CP201
  Potency: inactive
CP203
  Potency: inactive
CP211
  Potency: inactive
CP215
  Potency: inactive
CP217
  Potency: inactive

## CC(C(=O)O)c1ccc(N2Cc3ccccc3C2=O)cc1 (stereo not given)
[1]; [2]
  activity, negative = inhibition: 8.3%
[1]; [3]
  activity, negative = inhibition: 10.3%
3D7
  Potency: inactive
7G8
  Potency: inactive
AA1029
  Potency: inactive
AS120
  Potency: inactive
ATS189
  Potency: inactive
ATS95
  Potency: inactive
C2A
  Potency: inactive
CP185
  Potency: inactive
CP191
  Potency: inactive
CP192
  Potency: inactive
CP194
  Potency: inactive
CP201
  Potency: inactive
CP203
  Potency: inactive
CP211
  Potency: inactive
CP215
  Potency: inactive
CP217
  Potency: inactive

## CCCCCCCCCCCCCCCC(=O)OCC(COC(=O)CCCCCCCCCCCCCCC)OC(=O)CCCCCCCCCCCCCCC
[1]; [2]
  activity, negative = inhibition: -0.409%
[1]; [3]
  activity, negative = inhibition: 9.45%
3D7
  Potency: inactive
7G8
  Potency: inactive
AA1029
  Potency: inactive
AS120
  Potency: inactive
ATS189
  Potency: inactive
ATS95
  Potency: inactive
C2A
  Potency: inactive
CP185
  Potency: inactive
CP191
  Potency: inactive
CP192
  Potency: inactive
CP194
  Potency: inactive
CP201
  Potency: inactive
CP203
  Potency: inactive
CP211
  Potency: inactive
CP215
  Potency: inactive
CP217
  Potency: inactive
